108 sequences from PubChem BioAssay AID1508600 (Functional Genomics Laboratory (NCATS/FGL), 2020) can be followed below.

Screen size: about 53,000 sequences; about 3,700 (7%) were called active. The full list was thinned out, with actives kept by preference. A number with no mark means an inactive call.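 How the source made its calls: active means gene knockdowns whose robust z-score for IL-1 alpha signal is at least 2 or at most -2, so actives lie on both sides; inactive means the rest.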

The nature of this assay: Components of the Cytosolic LPS Sensing Pathway: Gene Identification via Genome-wide siRNA Screen.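 Further: robust z of the log signal after scaling to non-targeting control siRNA wells of the plate.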 The conditions noted are these: RAW264.7 macrophages, IL-1a HTRF, actives lie on both sides, screened at 100 nM (by protocol), cells primed 5 h with Pam3CSK4 first. Summed up:
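Mouse macrophage line RAW264.7 is transfected with siRNA (100 nM final), grown 48h, primed with TLR ligand Pam3CSK4 5 h and given intracellular LipidA 24 h. IL-1a in supernatant is read by HTRF and viability by luminescence.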
A general note: In TR-FRET formats the signal depends on donor and acceptor labels being close together.
GGGACCAAAGGAAACUUCATT against Eif2s3y: the z-score is -0.14.
As for GGUUCAGCUGGUCCUAUCUTT against Olfr1099, the z-score is -2.07 (active).
As for GGAGAGACUUGAGAUUGUCTT against Ptx3, the z-score is 0.245.
As for GGACCAGUUUGAGUAUGAGTT against Tmem11, the z-score was -1.58.
Turning to GGCAAUGAGUCUGACCUCUTT against Capg, the z-score was -1.39.
Consider GGUGAUGCUAAAUUCUGAUTT against Mpc2, for which the z-score was -1.92.
Turning to GCAGGUGAAAGUGCAGAUCTT against Timm13, the z-score was 3.35 (active).
In the case of GCGCAGAACCCAGAUGAAGTT against Necap2 it was 0.836; in that of GCAAUUAGUAACUGAGAAUTT against Dpp10, 0.0628; in that of GGCAAUUCUGAAGAAACCATT against Ogn, -2.23 (active).
Turning to GGUUGACAACACAUCUGCUTT against Ugt2b34, the z-score is -0.766.
In the case of GGCUGUCCAACAAGCAGAGTT against Plekhm3 it was 0.163; in that of CGAAGGUACUAUGUAUUUUTT against Tbce, -0.12; in that of GGCUCUGGCCAUAUUUUGGTT against Olfr549, -1.44.
On to CCAGCAAUAGUUCAGCAGATT against Ccdc82, for which the z-score was -2.72 (active).
Consider GGUUAUGCCUUCAGUGAAGTT against Prep, for which the z-score was -0.14.
As to GCCUCGUGAAUAAUUGAAATT against Ddt, the z-score is 0.967.
On to CGGUGGUCACUGUGAAAUGTT against Nr1h5, for which the z-score is 0.0152.
For GGUUUUGGACCAGAUGAGCTT against Abi3 the value was 0.0276.
In the case of GGACAGUUCAGAACAAAUUTT against Ccbe1 it was -0.168.
For GGAAGAAGAUCACCAUCAUTT against Ifi204 the value was -2.64 (active); for GGAGAGAUGUUUAUGAAUATT against Slc6a14, -0.429.
For the sequence GGACAAAUUUGCAUAGAUUTT against Rab10os, the z-score was 2.93 (active).
GGCUCACAUUGUAACUUAGTT against Krtap5-2: the z-score was 1.41.
In the case of GGUUUUAAGCUUGCUUAUGTT against Ucma it was 0.4; in that of CCAUUUCUUUCAGUGGCUGTT against Olfr48, -0.47.
In the case of GGCUAUGAUGAUUAUAAUGTT against Hnrnph1 it was 0.724; in that of GGUAUCAGACAGCUGUAACTT against Mptx1, 0.359; in that of CGGACUUGAGAGCAGAACCTT against Oit1, 2.02 (active).
In the case of GGAGAUUUCCCGACUUAACTT against Tnip2 it was 1.68; in that of GGAGAACCCUUAUGUGACATT against Pik3ca, -1.91.
Regarding GGAGUAUUACGUCUGAUAUTT against Nrxn1, the z-score is 2.39 (active).
For GGCAAAAAGAUAGGAGCUGTT against Txn1 the value was 0.57.
With GCUACAAGACUUUUACCAGTT against Tnfsf18, the z-score was -0.0821.
As for CCCAGGUUCCGGAGAACAATT against Abcc5, the z-score was 2.14 (active).
For GCCGUACUUCGUCAAGCUATT against Ung the value was 0.395.
CCAAAAGGUUCGAGUUUCATT against Padi4: the z-score was 1.57.
Consider GGACUAUGGCUCAGCACUCTT against Ttyh1, for which the z-score is -0.394.
In the case of GGGACUACCAUUUGUUAAUTT against Tktl1 it was 0.751; in that of CCAUUGAAAAACUGGACAGTT against Olfr1463, 3.26 (active).
In the case of GGCUCUCUGAGGAUUCGAATT against 4930544M13Rik it was -0.209; in that of GGCCAAGUUCAACAUUCCATT against Lilrb4a, 0.539; in that of GGAUAUCAUAUUUUCUCAGTT against Fam71d, 0.0644.
On to GGAAUCAUUGACGUAAUCATT against Chil3, for which the z-score is 1.99.
In the case of GGUCUGUCUCGUCUACAAUTT against Gstm1 it was 2.98 (active); in that of CCUAUGGCCAUGAUCCUUATT against Olfr575, 1.29.
In the case of CCAUAUCCCUGUGGAAAAGTT against Manf it was -0.322; in that of GGAGCUUACAUGGUCCCUATT against Prss37, -0.238.
Regarding GCCAGGUGGAACCAAGUAUTT against Zcchc17, the z-score is -1.67.
For GCAUUCACCGUACGUAUUCTT against Id4 the value was 0.187; for CCAGAUGUCGGCAGAUAACTT against Pold4, 0.446.
Regarding GGAGAAGAAGAACAGGACATT against Rnf186, the z-score is 2.35 (active).
In the case of GAUCUAGGACAGCUUAGAUTT against Avpr1b it was -0.955; in that of GGCGAGAAGGAAAUGUACATT against Arpc3, 2.62 (active).
For GGACUAAGCAAUCUCUUUUTT against Gspt2 the value was 0.81; for CCUCAUAUAUCCCUAAUUATT against Camk1g, -0.982; for “GCAUAAACUAACCACUUAGTT against Evi2b”, -1.77.
On to “GGAAAGCAUGAGUUAAUAATT against Slain2”, for which the z-score is 1.38.
For GGACAGAGUUACCUAGGCATT against Ticrr the value was -2.81 (active); for GGCACACUUGAGAAGACACTT against Cul5, -0.601; for GGUAUUGGAAAGUAGAAACTT against Igflr1, 0.515.
As for GGACAAAAGACAAUCGAGATT against Parp2, the z-score is -0.273.
Take GGUGGUGGCAGAAAUGAAUTT against Dpep2: the z-score is -0.946.
With GGAGCUGUUUUUCCACUCCTT against Phlda2, the z-score was -0.337.
For CGGCCAUAUAAUUUUGAAUTT against Tbx20 the value was 0.233; for GGAGCUCUUUUUGAACACUTT against Sgcg, 0.946.
As for GCCAGUCAUGCCUAUUUUCTT against Zmym6, the z-score was -0.528.
In the case of “GGAGAUGAAAAAAACGAGCTT against Rxylt1”, the z-score is -0.222.
For GCAUCAUGAACUCCUUUGUTT against H2bc1 the value was -2.43 (active); for GCUGUGGAGAAGUGCUACUTT against Lce1b, -0.907; for CCUGGACAAGCUAUACCUUTT against Cdc45, 0.952.
In the case of GGGAUACUCCAAGUUCCAUTT against Muc4 it was 2.85 (active); in that of GGCAGCUAAGUACGUUCAUTT against Gba, 0.177.
In the case of CCAAACAACCAGCUAAUAUTT against Mia3 it was -0.375; in that of GCAAUUGAAAGUGAACAAUTT against Olfr1360, -0.935; in that of GGUCUUUGUUAAGAAUCCUTT against Myo1f, -0.496.
For the sequence GCCUCACUUGAUGAAAUGGTT against Sccpdh, the z-score was -2.13 (active).
Turning to GGUUGGUAGGCUUUGGUGUTT against Notum, the z-score was 0.657.
For the sequence GGCAAGGAUGAUGUCUUCGTT against Upk1a, the z-score is -1.33.
With GGAAAAGAAAAUCGAGACCTT against Ubap2l, the z-score was 0.776.
GCGGAGUGUGAAACACUGATT against Ccdc32: the z-score was 0.842.
In the case of GGAAGGAACUCAAGAAGACTT against Ifrd1 it was 2.13 (active); in that of CCAGAAGUGAUCGCCUCUUTT against Zfp300, 1.16; in that of GGACAUAGCAUCUUCACUUTT against Mpp3, -1.31.
As to GGAGGUCCCUUCUUCAGCUTT against Zfp410, the z-score is -1.19.
Take GGAUGACAAAAAUUUCAAGTT against St14: the z-score was -0.283.
In the case of GGCCUGUAAAAACUAUUGGTT against Mcpt4 it was 0.122; in that of “GGAGUUCGCACAGAAAUUCTT against Dhdh”, -0.619; in that of GGAAAUGAAGAGUGUUGAATT against Slc7a3, -0.4.
With GGUGGCAAAGUGGUGAUCCTT against Fabp7, the z-score is 2.05 (active).
For GGCCAUGAUUUACGACGACTT against C1qtnf4, the z-score was -1.22.
In the case of GGCUGUGUGAGUCUGCUCATT against Ankrd55 it was -0.0408; in that of GGUGGCUUUAGGGAACAUUTT against Dctn3, 0.369; in that of GGAUAAAAGCAUUUGAGUCTT against Acp1, 0.694.
In the case of GGAAGAGGUUAGCAAGCAUTT against Iws1 it was 2.27 (active); in that of GGAGGUAAAGGAAAACUCUTT against Fmo1, 0.27; in that of GAUUUUCCUCUACUGUCCUTT against U90926, -0.532.
For GGAUCAUUCUGUGAACAAGTT against Ly6h the value was 1.52; for GGCCUGAAGACAGACAUGATT against C030016D13Rik, -1.2; for GGUUGACUCUACAAAAUACTT against Muc5b, -0.656.
Regarding GGUGACACUCAAGGUGUCATT against Ldlrap1, the z-score is 2.23 (active).
For GGUUUUGCCAAGGACGCAGTT against Ngf the value was 0.124.
For the sequence GGUGAACCUCAACAGACUCTT against Gtf3c4, the z-score was -1.7.
In the case of GCAGUUAUCCGUAUUUAAATT against Ctnnbl1 it was 1.18; in that of GAUGCACACGUGGGAAGACTT against Cdpf1, 2.25 (active); in that of GGUGAAUGUAGUGUUAAAATT against Cyrib, -0.204.
Turning to GGAAAAAAGGAUUUCAAACTT against Rad9b, the z-score is 1.3.
As for GCACUUUCCUAAUGGUCCUTT against Ifnab, the z-score is 0.104.
